PfHsp90 yeast 2 = growth inhibition of PfHsp90-expressing yeast, primary screen, antimalarial PfHsp90 inhibitor project, S. cerevisiae, BacTiter-Glo luminescence, single point, set 2; AID 504621, 2011; inhibition, % at 9.4 µM; 310,000 tested, 0.32% active; BacTiter-Glo ATP, 48 h; yeast lacking PDR1 and PDR3 efflux regulators;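 active means every replicate shows inhibition above about 80%, whatever the replicate mean, limit read from the data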
V-ATPase pH = regulators of yeast V-ATPase proton pumping, primary screen, pHLuorin cytosolic pH fluorescence. S. cerevisiae. response, % at 10 µM. 350,000 tested, 0.37% active. AID 504577, 2011; in the data active means response mostly above about 7.3%, no sharp cut-off; inactive means mostly below about 5.4%; further: actives read high
SKKanGAS inh = S. pyogenes SKKanGAS growth inhibitors in kanamycin, primary screen, streptokinase expression inhibitor project, SKKanGAS strain, BacTiter-Glo luminescence | 6 h | inhibition, % at 7.5 µM | 300,000 tested, 1.3% active;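 active means mean replicate score, as percent of positive control median, at least 50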;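 further: strain carries kanamycin resistance gene driven by streptokinase promoter and grows in 40 µg/ml kanamycin; loss of luminescence reflects streptokinase promoter inhibition or plain growth inhibition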
tim10-1 inh = growth inhibitors of tim10-1 mutant yeast, primary screen, luminescence, uHTS; S. cerevisiae tim10-1 ts strain growth, BacTiter-Glo, 24 h; inhibition, % at 20 µM; 330,000 tested, 2.2% active; AID 463190, 2010;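 active means inhibition of at least 40%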;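 further: mutant grown at 25 °C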
tim23-1 inh = growth inhibitors of tim23-1 mutant yeast, primary screen, luminescence, uHTS; inhibition, % at 20 µM; 330,000 tested, 1.3% active; AID 463212, 2010; S. cerevisiae tim23-1 growth, BacTiter-Glo luminescence, 24 h;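 active means growth inhibition of the mutant yeast at or above 50%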;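 further: temperature-sensitive mutant grown at 25 °C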
TIM10 inh = growth inhibitors of isogenic TIM10 control yeast, primary screen, counter-screen for tim10-1 yeast inhibitor project, luminescence, uHTS; S. cerevisiae TIM10 strain growth, BacTiter-Glo luminescence, 24 h; AID 463195, 2010; inhibition, % at 10 µM; 330,000 tested, 1.4% active;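 active means inhibition of 40% or more at the single tested concentration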;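 further: wild-type TIM10 isogenic control strain grown at permissive 25 °C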
tim10-1 confirm = growth inhibitors of tim10-1 mutant yeast, confirmation, single concentration, luminescence, S. cerevisiae. AID 463213, 2010. shares compounds with tim10-1 inh. 7,400 tested, 56% active. S. cerevisiae tim10-1 ts strain growth, BacTiter-Glo, 24 h. inhibition, % at 20 µM;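 active means inhibition of yeast growth at or above a set limit in either of two repeat tests at 20 µM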;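 further: tim10-1 mutant grown at permissive 25 °C to find synthetic lethal compounds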
TIM10 conf = growth inhibitors of wild-type TIM10 yeast, confirmation, counter-screen for tim10-1 synthetic lethality project, single concentration, luminescence, S. cerevisiae; shares compounds with TIM10 inh; S. cerevisiae tim10 strain growth, BacTiter-Glo luminescence, 24 h; inhibition, % at 10 µM; 4,600 tested, 63% active;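 active means inhibition of yeast growth at or above a set limit in either of two replicates at 10 µM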; further: this counterscreen used the strain with wild-type TIM10
tim23-1 conf = tim23-1 mutant yeast growth inhibitors, confirmation, luminescence, single concentration; inhibition, % at 20 µM; S. cerevisiae tim23-1 growth, BacTiter-Glo luminescence, 24 h; shares compounds with tim23-1 inh; 4,400 tested, 83% active; AID 463218, 2010;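 active means inhibition above about 39% in either of two replicate wells at 20 µM, limit read from the data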;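 further: temperature-sensitive tim23-1 mutant grown at 25 °C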
A number is an active result; i = inactive; ? = inconclusive; nt = no result shown. Rows were chosen to be rich in hits. Some 4.6% of all compounds tested hit in one or more screens of this group.

SMILES | PfHsp90 yeast 2 | V-ATPase pH | SKKanGAS inh | tim10-1 inh | tim23-1 inh | TIM10 inh | tim10-1 confirm | TIM10 conf | tim23-1 conf
Cc1cccc(C)c1N(CC(=O)NCc1ccccc1)C(=O)c1csnn1 | i | i | i | i | i | i | nt | nt | nt
CNC(=O)c1ccsc1NC(=O)c1ccc2c(c1)CCCC2 | i | i | i | 49.4 | 62.8 | 53.5 | 30.1 | 47.4 | 72.1
CCCOc1cc(C)nc(-c2ccccc2O)n1 | i | i | i | i | i | i | nt | nt | nt
CC(=O)Cc1nsc(NC(=O)c2ccc(-c3ccc(Cl)cc3Cl)o2)n1 | i | i | i | 46.1 | 56.8 | i | 35.4 | nt | 53.2
O=[N+]([O-])c1ccc(-c2nc(-c3cccs3)c(-c3cccs3)[nH]2)cc1 | i | i | ? | 65 | i | 69 | 52 | 61 | nt
O=C1C2C(C(=O)N1/N=C/c1ccc([N+](=O)[O-])o1)C1C=CC2C12CC2 (stereo not drawn) | i | i | i | 56.5 | 63.9 | 43.5 | 49.8 | i | 62.5
CCCn1c(NC(=O)c2ccc([N+](=O)[O-])o2)nc2ccccc21 | i | i | i | 54.8 | 50.5 | 41.4 | 48.8 | 60.9 | 58.1
Cc1ccc(C2CC2/C(=N/O)c2ccc(F)cc2)cc1 (stereo not drawn) | i | i | i | i | i | i | nt | nt | nt
CCOC(=O)c1cc2cc([N+](=O)[O-])ccc2oc1=O | i | i | i | i | i | i | nt | nt | nt
Cc1ccc(-c2csc(NC(=O)c3ccccc3F)c2C(=O)O)cc1 | i | i | i | 79 | 83 | 74 | 79 | 84 | 88
CC(C)c1ccc(NC(=S)NNC(=O)c2cccs2)cc1 | i | i | i | i | i | i | nt | nt | nt
Oc1ccc(/C=N/Nc2nccnc2Cl)c(O)c1 | i | i | i | 61 | i | 70 | 28 | 54 | nt
CCOC(=O)c1c2c(c(=S)n(-c3ccccc3)c1N)CCC2 | i | i | i | 54.0 | 58.2 | i | 37.0 | nt | 66.8
O=C1CCC([N+](=O)[O-])C(c2cc3c(cc2Br)OCO3)N1 (stereo not drawn) | i | i | i | i | i | i | nt | nt | nt
COc1ccc(-c2cccc(C3CC=CC4C3C(=O)N(Cc3ccccc3)C4c3ccc(OC)c(Cl)c3)c2)cc1 (stereo not drawn) | i | i | i | 49 | 58 | 67 | 37 | i | 62
O=C(Nc1ccccc1)c1nnsc1S(=O)c1ccc(Cl)cc1 (stereo not drawn) | 106 | i | 73 | 92 | 56 | 94 | 92 | 98 | 98
N#Cc1sc(NCc2cccc(Cl)c2)nc1Cl | i | i | i | 58.4 | 69.1 | 43.8 | 48.9 | 43.2 | 57.5
CC(C)=CCc1c(O)cc(O)c2c1OC(c1ccc(O)cc1)CC2=O (stereo not drawn) | i | i | i | i | i | i | nt | nt | nt
COc1cc(C(=O)Oc2c(CN3CCOCC3)cc(Cl)c3cccnc23)cc(OC)c1OC | i | i | i | i | i | i | nt | nt | nt
Cc1ccc(C)c(NC(=S)NNc2ccc(F)cc2F)c1 | i | i | i | 47.2 | 58.1 | i | 42.4 | nt | 56.6
CC(C)CC1NC(=O)N(CC(=O)N(C)C2CCCCC2)C1=O (stereo not drawn) | i | i | nt | i | i | i | nt | nt | nt
CC(=O)N(C)/C=C1\Sc2ccccc2C1=O | i | i | i | i | i | i | nt | nt | nt
O=C1C=C(c2ccccc2)C(=O)N1Nc1ccccc1 | nt | i | i | i | i | i | nt | nt | nt
Cc1ccc(S(=O)(=O)N(C)c2ccc(C(=O)NCc3cccnc3)cc2)cc1 | i | i | i | i | i | i | nt | nt | nt
COc1ccc(OC)c(C2=NS(=O)(=O)N(C)C(C(=O)NCc3ccco3)=C2)c1 | i | i | i | i | i | i | nt | nt | nt
SMILES | PfHsp90 yeast 2 | V-ATPase pH | SKKanGAS inh | tim10-1 inh | tim23-1 inh | TIM10 inh | tim10-1 confirm | TIM10 conf | tim23-1 conf
CCN1N=C(c2ccccc2)Cn2c1nc1ccccc12 | i | i | i | 42.5 | 51.9 | i | 44.2 | nt | 46.0
Oc1ccc(-c2nccc(-c3ccc(F)cc3)n2)cc1 | i | i | i | 52 | 62 | i | 54 | nt | i
N#Cc1c(NC(=O)CSc2nc(N)cc(=O)[nH]2)sc2c1CCCC2 | i | i | i | i | i | i | nt | nt | nt
Cc1cc(C)c(S(=O)(=O)c2ccccc2)c(OC(=O)c2cc(F)c(F)cc2Cl)n1 | i | i | i | 48.3 | 66.1 | 45.2 | 33.0 | i | 72.3
Cc1cc(-c2ccc(C)c(S(=O)(=O)NCCc3ccc(S(N)(=O)=O)cc3)c2)on1 | i | i | i | i | i | i | nt | nt | nt
CN1CCN(C(=O)c2cc(COc3c(F)cccc3F)on2)CC1c1ccccc1 (stereo not drawn) | 110 | i | i | 42 | 63 | 52 | i | 53 | 50
O=S1(=O)C=C(Sc2nc3ccccc3s2)c2ccccc21 | nt | nt | i | 69.4 | 66.1 | 76.6 | 64.7 | 86.0 | i
N/C(=N\OC(=O)N1c2ccccc2Sc2ccccc21)c1ccccc1 | i | i | i | 61.1 | 66.0 | 84.1 | 47.9 | 85.3 | 50.0
Brc1nnc2n1-c1ccccc1Sc1ccccc1-2 | i | i | i | i | i | i | nt | nt | nt
O=Nc1c2cc(-c3ccccc3)[nH]nc-2c2ccccc12 | nt | i | ? | nt | nt | nt | nt | nt | nt
O=C(Nc1cccc2ccccc12)c1ccc([N+](=O)[O-])o1 | i | i | 52.5 | 79.6 | 78.1 | 68.3 | 75.4 | 73.7 | 75.1
CCCCC(CC)CN=C(N)NC(N)=NCCCCCCN=C(N)NC(N)=NCC(CC)CCCC (stereo not drawn) | 109.9 | 84.3 | nt | 96.4 | 88.1 | 94.1 | 95.1 | 95.7 | 83.5
N/C(=N\OC(=O)CCc1ccccc1)c1ccc(Br)cc1 | i | i | i | 46.7 | 64.5 | 60.5 | 55.8 | 55.1 | 46.1
COc1ccc2c(c1)CCCC21NC(=O)N(CC(=O)c2cc(F)ccc2F)C1=O (stereo not drawn) | nt | i | nt | i | i | i | nt | nt | nt
COc1ccc(CNC(=O)COC(=O)c2ccccc2C(=O)c2ccccc2)cc1 | i | i | i | i | i | i | nt | nt | nt
COc1ccc(CCNC(=O)c2cccnc2)cc1 | i | i | i | i | i | i | nt | nt | nt
COc1ccc(C(C#N)=C2C=CC(=NO)C=C2)cc1 | 115.1 | i | i | 50.5 | i | 81.2 | 54.5 | 90.8 | nt

Assay outcomes: PubChem, several laboratories
